High-throughput results deposited in PubChem BioAssay by National Center for Advancing Translational Sciences (NCATS).
Sampled rows, rich in hits. Any-hit rate of the full collection: about 11%.
FLuc inh: firefly luciferase inhibition | P08659 | purified firefly luciferase, luminescence, 8 min | Potency, µM (highest dose often 57.1 µM), for inactives: at the highest dose activity change, negative = inhibition, usual class: inhibitors | 2.2% of 72,000 active | AID 411; note: nearly all actives have a fitted effect of over 40% in size
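Compounds were tested as concentration series (qHTS) against purified P. pyralis luciferase with luciferin and 10 uM ATP in 50 mM imidazole pH 7.2, 50 mM KCl, 7 mM MgCl2, 0.01% Tween 20, 0.05% BSA. Luminescence was read after 8 min at ambient temperature.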
HADH2 inhib: HADH2 (human) dehydrogenase inhibition; 3.4% of 73,000 active; recombinant HADH2, NADH fluorescence, beta-hydroxybutyryl-CoA; Potency, µM (highest dose often 57.1 µM), for the others: at the highest dose activity change, negative = inhibition, usual class: inhibitors; Q99714; note: nearly all actives have a fitted effect of over 60% in size
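Read-out: 360 nm excitation, 450 nm emission, kinetic over 4 min. Conditions: His-tagged human HADH2 20 nM, pH 9.0 Tris with Tween-20, 1 mM NAD+, 90 uM beta-hydroxybutyryl-CoA.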
PK Bst: alters activity of Bacillus stearothermophilus pyruvate kinase | Potency, µM | 1.2% of 51,000 active | purified pyruvate kinase, luminescence ATP production; ribose 5-phosphate activator present at AC10; in the data active = potency below about 11 µM; inconclusive = mostly about 12 µM to 25 µM;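 the screen sought inhibitors and activators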;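 note: scaled between full activation by ribose 5 phosphate and full inhibition by luteolin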
ERK AVP inh: vasopressin-driven ERK pathway inhibition | HEK293-V1b, vasopressin-stimulated pERK AlphaScreen | Potency, µM (series often up to 57.5 µM), for inactives: at the top dose activity, negative = inhibition, usual class: inhibitors | 0.99% of 72,000 active | AID 995; note: nearly all actives have a fitted effect of over 55% in size
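Overnight-seeded V1b-HEK293 cells in 1% FBS got compound, then vasopressin (25 nM final, 5 min, 37C), then lysis buffer. AlphaScreen detection of phospho-ERK; activity normalized to basal and full-stimulation controls.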
15-hLO inh: inhibitors of human 15-lipoxygenase (ALOX15); P16050; purified 15hLO-1, xylenol orange hydroperoxide absorbance; Potency, µM (titrated, usually from 57.1 µM), inactives show top-dose activity change, negative = inhibition, most hits filed as inhibitors; 1.4% of 74,000 active; AID 887; note: nearly all actives have a fitted effect of over 55% in size
Target sequence (P16050 whole entry, looked up): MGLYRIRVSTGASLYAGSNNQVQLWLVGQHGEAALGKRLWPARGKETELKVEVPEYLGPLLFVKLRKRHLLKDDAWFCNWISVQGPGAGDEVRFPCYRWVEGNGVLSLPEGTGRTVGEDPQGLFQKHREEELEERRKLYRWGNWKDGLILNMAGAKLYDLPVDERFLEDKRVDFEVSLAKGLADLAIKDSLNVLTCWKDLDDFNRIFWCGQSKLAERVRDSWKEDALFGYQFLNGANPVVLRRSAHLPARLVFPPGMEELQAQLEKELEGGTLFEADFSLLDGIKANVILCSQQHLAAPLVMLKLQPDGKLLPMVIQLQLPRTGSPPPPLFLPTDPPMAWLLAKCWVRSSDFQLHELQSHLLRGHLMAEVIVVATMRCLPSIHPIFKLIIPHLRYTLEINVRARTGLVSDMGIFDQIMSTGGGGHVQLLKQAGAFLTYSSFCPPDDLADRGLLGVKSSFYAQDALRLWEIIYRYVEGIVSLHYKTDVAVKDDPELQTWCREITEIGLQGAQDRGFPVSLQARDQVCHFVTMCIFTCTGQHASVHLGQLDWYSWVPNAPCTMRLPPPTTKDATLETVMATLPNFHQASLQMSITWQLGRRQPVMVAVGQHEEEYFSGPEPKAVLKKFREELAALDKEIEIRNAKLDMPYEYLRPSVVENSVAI
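Quantitative HTS in 25 mM Hepes pH 7.5 containing 0.01% Triton X-100: human 15hLO-1 at 40 nM, arachidonic acid at 50 uM, 6 min turnover. Product quantified via ferrous oxidation/xylenol orange, 573:405 nm absorbance ratio.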
HSD17B inhib: blocks hydroxysteroid 17-beta dehydrogenase activity; Q99714; recombinant HSD17B10, NADH fluorescence kinetic; Potency, µM (top dose mostly 57.1 µM), without a hit: at the highest dose activity change, negative = inhibition, actives largely listed as inhibitors; 7.6% of 75,000 active;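 note: the protocol describes HADH2 (HSD17B10) and not the HSD17B4 of the title; nearly all actives have a fitted effect of over 70% in size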
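His-tagged E. coli-expressed HADH2 at 20 nM in 100 mM Tris-HCl pH 9.0 with 0.01 % Tween-20, preincubated 15 min with compound at room temperature. Reaction with 1 mM NAD+ and 90 uM beta-hydroxybutyryl coenzyme A; NADH fluorescence (360/450 nm) read kinetically over 4 min, last minus first point.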
Active calls of the source: *; ! = a repeat was not active; [ ] = another dose, or the depositor's remark. Unless noted, calls come from the whole dose curve; as a rule, active = well fitted curve in the direction sought with a large enough effect; inconclusive = small, poorly fitted or top-dose-only effect, or another doubt; inactive = no such curve, though single readings can be large; an effect the other way counts as inactive or inconclusive. Unless noted, % is set by controls: 0 for no effect and ±100 for the full control effect; potency is the fitted concentration of half-maximal effect.

For CC1CCC/C(=C\Nc2ccc(O)cc2)C1=O (stereo not given) the results were FLuc inh -15%, HADH2 inhib 25µM*, PK Bst >11, ERK AVP inh -12%, 15-hLO inh -24% and HSD17B inhib inconclusive.
COc1ccc(NC(=O)C2CCCCN2S(=O)(=O)c2ccc(F)cc2)c(OC)c1 (stereo not given) was read as FLuc inh -3%, HADH2 inhib 11%, PK Bst >57, ERK AVP inh 10%, 15-hLO inh -13% and HSD17B inhib -8%.
`Nc1c(S(N)(=O)=O)cc(S(N)(=O)=O)cc1S(N)(=O)=O` gave FLuc inh 2%[11.4 µM], HADH2 inhib 10%[11.4 µM], ERK AVP inh -6%[11.5 µM], 15-hLO inh 2%[11.4 µM] and HSD17B inhib 8%[11.4 µM].
For COc1ccc(Oc2ncc3nc(C)c(=O)n(CCC#N)c3n2)cc1 the results were FLuc inh 0%[11.4 µM], HADH2 inhib 2%, ERK AVP inh -3%, 15-hLO inh 4% and HSD17B inhib -28%.
`CC(=O)O[C@H]1CC[C@]2(C)C(=CC[C@H]3[C@H]4C[C@H]5O[C@]6(CC[C@H](C)CN6)[C@H](C)[C@@H]5[C@]4(C)CC[C@@H]32)C1` gave FLuc inh 1%[11.4 µM], HADH2 inhib 10%[11.4 µM], ERK AVP inh 13%[11.5 µM], 15-hLO inh 13%[11.4 µM] and HSD17B inhib 4%[11.4 µM].
Screening COc1ccc(C2CC(=O)C3=C(C2)Nc2ncnn2C3c2ccccc2)cc1 (stereo not given) returned FLuc inh -1%, HADH2 inhib 32µM*, PK Bst >57, ERK AVP inh -13%, 15-hLO inh 4% and HSD17B inhib 32µM*.
Screening Cc1cccc(OCC(=O)Nc2cc(C)ccc2O)c1 returned FLuc inh -4%, HADH2 inhib -9%, PK Bst >57, ERK AVP inh inconclusive, 15-hLO inh -11% and HSD17B inhib -5%.
Screening CN(C)c1ccc(N=Cc2ccco2)cc1 returned FLuc inh 20µM*, HADH2 inhib inconclusive, ERK AVP inh inconclusive, 15-hLO inh inconclusive and HSD17B inhib -9%.
`Cc1cc(O)c(-c2cc(O)c(C)cc2O)cc1O` gave FLuc inh -4%[11.4 µM], HADH2 inhib 0.4µM*, ERK AVP inh -4%[11.5 µM], 15-hLO inh 1.6µM* and HSD17B inhib 1µM*.
Screening Cc1cc(C(=O)CSc2nc(N)cc(N)n2)c(C)n1CCc1ccc(F)cc1 returned FLuc inh -2%, HADH2 inhib 8%, PK Bst >57, ERK AVP inh 13µM*, 15-hLO inh -22% and HSD17B inhib -13%.
CN(C)C[C@H]1CCC2=C(C1=O)C(c1ccc(Cl)c(Cl)c1)C1=C(CC[C@H](CN(C)C)C1=O)O2 was read as FLuc inh 1%[11.4 µM], HADH2 inhib 6%[11.4 µM], ERK AVP inh 7%[11.5 µM], 15-hLO inh 14%[11.4 µM] and HSD17B inhib 0%[11.4 µM].
Screening Cc1cc(=O)n2nc(-c3ccccc3)sc2n1 returned FLuc inh -26%, HADH2 inhib inconclusive, ERK AVP inh -25%, 15-hLO inh 4% and HSD17B inhib 32µM*.
Nc1nc2ccc(S(=O)(=O)c3ccc4nc(N)sc4c3)cc2s1 was read as FLuc inh 1%, HADH2 inhib 172%, PK Bst >57, ERK AVP inh 24%, 15-hLO inh -20% and HSD17B inhib 10µM*.
O=C(c1ccco1)N1CCn2c1nc1ccccc12 was read as FLuc inh -30%, HADH2 inhib -8%, ERK AVP inh -26%, 15-hLO inh 7% and HSD17B inhib -1%.
`Cc1cc(C(=O)Nc2sc3c(c2C#N)CCCCC3)cs1` gave FLuc inh 16µM*, HADH2 inhib 16µM*, PK Bst inactive, ERK AVP inh 12%, 15-hLO inh inconclusive and HSD17B inhib inconclusive.
For COc1ccc(CCn2c(N)c(C(=O)NCc3ccco3)c3nc4ccccc4nc32)cc1OC the results were FLuc inh 1%, HADH2 inhib inconclusive, PK Bst >57, ERK AVP inh -16%, 15-hLO inh -28% and HSD17B inhib 25µM*.
Screening Cc1ccc2[nH]c(=O)c(CN(Cc3ccco3)C(=O)c3cccs3)cc2c1 returned FLuc inh 2%, HADH2 inhib 10%, PK Bst >57, ERK AVP inh 4%, 15-hLO inh -13% and HSD17B inhib 1%.
`O=S(=O)(O)c1cc(O)c2c(N=Cc3ccccc3O)cc(S(=O)(=O)O)cc2c1` gave FLuc inh -9%[11.4 µM], HADH2 inhib 2µM*, ERK AVP inh 5%[11.5 µM], 15-hLO inh -10%[11.4 µM] and HSD17B inhib 4µM*.
For CCN(CC)CCNC(=O)c1cc2c(=O)n(C)c3ccccc3c2n1C the results were FLuc inh 0%, HADH2 inhib inconclusive, ERK AVP inh -23%, 15-hLO inh inconclusive and HSD17B inhib 25µM*.
O=C(CSc1nncs1)NCc1ccc2c(c1)OCO2 was read as FLuc inh 1%, HADH2 inhib 1%, PK Bst >57, ERK AVP inh 0%, 15-hLO inh -2% and HSD17B inhib -3%.
`Nc1ccc(S(=O)(=O)Nc2ccnn2-c2ccccc2)cc1` gave FLuc inh -3%[25.5 µM], HADH2 inhib -10%[25.6 µM], ERK AVP inh 1%, 15-hLO inh 7% and HSD17B inhib 10µM*!.
Screening C=CCN1CCc2c(cc(O)c(O)c2Br)[C@H](c2ccccc2)C1 returned FLuc inh -5%, HADH2 inhib 0.79µM*, ERK AVP inh -3%, 15-hLO inh inconclusive and HSD17B inhib inconclusive.
For COc1ccc(CCNc2oc(-c3ccc(OC)c(OC)c3)nc2C#N)cc1 the results were FLuc inh -6%, HADH2 inhib 32µM*, PK Bst >57, ERK AVP inh inconclusive, 15-hLO inh -11% and HSD17B inhib 25µM*.
CO[C@H]1COC(=O)[C@@H](C)COC(=O)[C@@H](Cc2ccccc2)NC(=O)C/C=C\[C@H]1C was read as FLuc inh -1%[11.4 µM], HADH2 inhib -1%[11.4 µM], ERK AVP inh 9%[11.5 µM], 15-hLO inh 0%[11.4 µM] and HSD17B inhib 4%[11.4 µM].
Screening CCN(CC)c1ccc(NC(=O)c2ccco2)c(C)c1 returned FLuc inh -3%, HADH2 inhib -2%, PK Bst >57, ERK AVP inh -5%, 15-hLO inh -3% and HSD17B inhib 1%.
`COCCCn1c(=NC(=O)c2ccncc2)c(C#N)cc2c(=O)n3cccc(C)c3nc21` gave HADH2 inhib inconclusive, 15-hLO inh -7% and HSD17B inhib 25µM*.
For COc1cc2c(cc1OC)C1C(=O)c3c(O)cc4c(c3OC1CO2)C=CC(C)(C)O4 (stereo not given) the results were ERK AVP inh -28%, 15-hLO inh -23% and HSD17B inhib -4%.
